{"source": "PubChem BioAssay (NCI)", "note": "The panel holds about 83,000 compounds, 20% with a hit somewhere; the sample as a whole holds those more often.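 Note: values are percent growth. 100 is the growth of untreated cells, values between 100 and 0 indicate rising inhibition; between -100 and 0 indicates cell death.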 Values without a mark were called inactive. The source made the active and inactive calls. How the source made its calls: active means growth percent below 10; inactive means the rest."}
{"system": "HL-60(TB) leukemia", "assay": "NCI-60 one-dose screen, 48 h (100 = growth as untreated, 0 = no growth, -100 = all killed)", "settings": "10 µM unless noted"}
{"smiles": "c1ccc(-c2n(Cc3ccc4ccccc4c3)c3c4ccccc4c4ccccc4c3[n+]2Cc2ccc3ccccc3c2)cc1", "growth": "-61.4% (active)"}
{"smiles": "O=C1c2c(c3c4cc(Br)ccc4[nH]c3c3ccc4ccccc4c23)C(=O)N1CCN1CCCCC1", "growth": "1.48% (active)"}
{"smiles": "C/C(=C(/C)C1CC1CCN(C(=O)c1ccccn1)S(=O)(=O)c1ccc(C)cc1)C1CCCCC1", "note": "(configuration not stated)", "growth": "97.4%"}
{"smiles": "CCOC(=O)c1nn(-c2ccc(C)cc2)c(=O)c2c(N)c(C#N)c(-c3ccc(OC)cc3)cc12", "growth": "125%"}
{"smiles": "Cc1ccc(CNS(=O)(=O)/N=C2\\NC(=O)NC2=C(Cl)Cl)cc1", "growth": "28.6%"}
{"smiles": "IP(CCCCCCCCCCSc1n(Cc2ccc3ccccc3c2)c(-c2ccccc2)c(-c2ccccc2)[n+]1Cc1ccc2ccccc2c1)(c1ccccc1)(c1ccccc1)c1ccccc1", "growth": "-62.5% (active)"}
{"smiles": "CN1CCN(Cc2ccc(NC(=O)c3cncc(C#Cc4cnc5ccc(OCCCS(C)(=O)=O)nn45)c3)cc2C(F)(F)F)CC1", "growth": "-6.31% (active)"}
{"smiles": "COc1cc(Cn2cc3c(c2)-c2onc(CN4CCCC4)c2CC3)cc(OC)c1OC", "growth": "99%"}
{"smiles": "O=C1c2c(c3c4cc(Br)ccc4[nH]c3c3ccc4ccccc4c23)C(=O)N1CCN1CCNCC1", "growth": "62.3%"}
{"smiles": "O=C(Nc1cccc(Cl)c1)Nc1nc2ccc(-c3cccc4ccccc34)cc2s1", "growth": "66.9%"}
{"smiles": "Cn1cc(-c2nnc(N)nc2-c2cn(C)c3ccc(F)cc23)c2cc(F)ccc21", "growth": "79.3%"}
{"smiles": "COc1ccc(C(=O)/C=C/c2ccc(OCc3ccc(C)cc3)c(OC)c2)cc1OC", "growth": "40.7%"}
{"smiles": "CCc1nn2c(C)cc(C)nc2c1Cc1ccc(/C=C/CN2CCN(CCOCCOCCN3CCN(C/C=C/c4ccc(Cc5c(CC)nn6c(C)cc(C)nc56)cc4)CC3)CC2)cc1", "growth": "-51.4% (active)"}
{"smiles": "CCc1cc(OC(=O)N2CCN(CCC(C)(COC(C)(C)C)COC(C)(C)C)CC2)ccc1Nc1cc(-c2ccc(-n3cccn3)cc2)[nH]n1", "growth": "66.5%"}
{"smiles": "N#C/C(=C\\c1ccc(Cl)cc1Cl)C(N)=O", "growth": "90.9%"}
{"smiles": "CCOC(=O)c1c(Nc2ccccc2)nn2c(-c3ccco3)c(C#N)cnc12", "growth": "110%"}
{"smiles": "CC(C)=CCC[C@](C)(O)[C@H]1CC[C@]2(C)[C@@H]1CC[C@@H]1[C@@]3(C)CCC(NC(=O)c4ccccc4C(=O)O)C(C)(C)[C@@H]3CC[C@]12C", "note": "(some centres not stated)", "growth": "90.2%"}
{"smiles": "CN1CCN(c2ccc(Nc3nc(NCCCNS(=O)(=O)c4ccc(Cl)cc4)c4sccc4n3)cc2)CC1", "growth": "-43.7% (active)"}
{"smiles": "O=C(NCCN1CCCC1)c1ccc(-c2nc3ccc4[nH]ncc4c3c3c2CCCC3)cc1", "growth": "-49.8% (active)"}
{"smiles": "CN1CCN(Cc2ccc(NC(=O)c3cncc(C#Cc4cnc5ccc(OCC(F)F)nn45)c3)cc2C(F)(F)F)CC1", "growth": "-52.2% (active)"}
{"smiles": "C=CCn1c(SCC(=O)Nc2cccc(C(=O)/C=C/c3ccc(Cl)cc3)c2)nc2ccccc2c1=O", "growth": "103%"}
{"smiles": "CC(C)(C)CC(C)(C)n1nnnc1C(Nc1nccs1)c1cc2cccc3ccc4cccc1c4c32", "note": "(configuration not stated)", "growth": "107%"}
{"smiles": "O=C(Nc1ccc(F)c(F)c1)c1cc(-c2ccc(F)cc2F)ccc1O", "growth": "-30.8% (active)"}
{"smiles": "CC(=O)Nc1ccc(NC(=O)Nc2cccc(-c3nc(-c4ccc(NC(=O)c5cccnc5)cc4Cl)no3)c2)cc1C(F)(F)F", "growth": "-39.1% (active)"}
{"smiles": "O=C(CSc1nc2ccccc2c(=O)n1-c1ccc(S(=O)(=O)Nc2ccc(Cl)nn2)cc1)Nc1ccc(S(=O)(=O)Nc2ccc(Cl)nn2)cc1", "growth": "96.4%"}
{"smiles": "Nc1cc(-c2c[nH]c3ccc(Br)cc23)nc2cc(-c3c[nH]c4ccc(Br)cc34)nn12", "growth": "9.1% (active)"}
{"smiles": "COC(=O)c1cccc(NC2=C(Cl)C(=O)c3nc(C)ccc3C2=O)c1", "growth": "24.3%"}
{"smiles": "COc1ccc(OC)c([C@H]2c3[nH]c4ccccc4c3C[C@H]3C(=O)N(CCCCCCC(=O)NO)CC(=O)N23)c1", "growth": "91.1%"}
{"smiles": "CNC(=O)c1cc(Oc2ccc3nc(NC(=O)c4cc(N5CCOCC5)cc(C(F)(F)F)c4)sc3c2)ccn1", "growth": "68%"}
{"smiles": "CS(=O)(=O)c1ccc2c(c1)c1c(n2S(=O)(=O)c2ccc(Cl)cc2)CCCC1", "growth": "4.55% (active)"}
{"smiles": "O=C(O)c1ccc(-n2c(=O)n(-c3cccc(C(F)(F)F)c3)c(=O)c3cc(-c4ccc(F)cc4F)ccc32)cc1", "growth": "-41.4% (active)"}
{"smiles": "Cc1cc2nc(C(Cl)Cl)nc(-c3cccs3)n2n1", "growth": "-25.4% (active)"}
